Measurements taken from publication PMC7862700, “An all-to-all approach to the identification of sequence-specific readers for epigenetic DNA modifications on cytosine”.

Key:
Test in all cases: DAPPL (digital affinity profiling via proximity ligation, sequencing); 10 mM Tris-HCl pH 7.5, 50 mM NaCl, 1 mM DTT, 4% glycerol, room temperature, 30 min; GST-TFs on glutathione beads, 16-mer random dsDNA library, 0.1% formaldehyde crosslink after washing; high values mean tight binding
FEV = target: T1, FEV (Homo sapiens, UniProt Q99581 1-238); conditions: protein: recombinant; tags: N-terminal GST; dsDNA, one strand shown
T1 sequence: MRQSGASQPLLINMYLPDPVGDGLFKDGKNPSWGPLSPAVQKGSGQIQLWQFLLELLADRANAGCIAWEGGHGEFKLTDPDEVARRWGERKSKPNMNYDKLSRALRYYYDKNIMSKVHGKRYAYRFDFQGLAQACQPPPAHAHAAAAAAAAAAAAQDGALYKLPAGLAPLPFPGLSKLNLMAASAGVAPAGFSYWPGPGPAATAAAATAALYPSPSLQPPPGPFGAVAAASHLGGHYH
How it was run: (§1)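 Human transcription factors carrying a GST fusion were produced in yeast, bound to glutathione beads, tagged with DNA barcodes and pooled together with a tag-only sample. Each pool was held with 200 nmole of a random double-stranded 16-mer DNA library in Tris/NaCl/DTT/glycerol buffer for 30 min at room temperature, then washed, crosslinked in 0.1% formaldehyde, proximity-ligated with BsaI/T4 ligase (1 h, 37 °C), PCR-amplified and sequenced on an Illumina NextSeq500. Binding signal is the read frequency of each hexamer for a given factor divided by its frequency in the tag-only sample.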

ETV5 = ETV5 (Homo sapiens, UniProt P41161 1-510); conditions: protein: recombinant; tags: N-terminal GST; dsDNA, one strand shown
Chain of ETV5 (P41161 whole entry): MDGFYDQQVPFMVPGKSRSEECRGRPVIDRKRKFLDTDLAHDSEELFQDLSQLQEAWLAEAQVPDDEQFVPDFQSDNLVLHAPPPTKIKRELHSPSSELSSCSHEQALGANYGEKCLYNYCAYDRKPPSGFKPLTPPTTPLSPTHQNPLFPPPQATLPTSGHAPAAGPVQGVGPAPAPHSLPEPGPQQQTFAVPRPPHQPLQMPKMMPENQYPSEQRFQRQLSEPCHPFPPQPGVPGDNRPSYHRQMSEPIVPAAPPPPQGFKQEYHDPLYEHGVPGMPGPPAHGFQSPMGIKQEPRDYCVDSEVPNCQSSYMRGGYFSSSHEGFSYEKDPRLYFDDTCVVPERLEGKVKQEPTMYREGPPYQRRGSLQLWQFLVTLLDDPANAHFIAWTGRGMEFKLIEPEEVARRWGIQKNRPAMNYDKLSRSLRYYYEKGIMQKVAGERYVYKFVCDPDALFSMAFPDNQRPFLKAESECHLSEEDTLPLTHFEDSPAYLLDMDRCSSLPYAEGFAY
How it was run: as §1

HSF1 = HSF1 (Homo sapiens, UniProt Q00613 1-529); conditions: protein: recombinant; tags: N-terminal GST; chain copies: 3; dsDNA, one strand shown
Chain of HSF1 (Q00613 whole entry): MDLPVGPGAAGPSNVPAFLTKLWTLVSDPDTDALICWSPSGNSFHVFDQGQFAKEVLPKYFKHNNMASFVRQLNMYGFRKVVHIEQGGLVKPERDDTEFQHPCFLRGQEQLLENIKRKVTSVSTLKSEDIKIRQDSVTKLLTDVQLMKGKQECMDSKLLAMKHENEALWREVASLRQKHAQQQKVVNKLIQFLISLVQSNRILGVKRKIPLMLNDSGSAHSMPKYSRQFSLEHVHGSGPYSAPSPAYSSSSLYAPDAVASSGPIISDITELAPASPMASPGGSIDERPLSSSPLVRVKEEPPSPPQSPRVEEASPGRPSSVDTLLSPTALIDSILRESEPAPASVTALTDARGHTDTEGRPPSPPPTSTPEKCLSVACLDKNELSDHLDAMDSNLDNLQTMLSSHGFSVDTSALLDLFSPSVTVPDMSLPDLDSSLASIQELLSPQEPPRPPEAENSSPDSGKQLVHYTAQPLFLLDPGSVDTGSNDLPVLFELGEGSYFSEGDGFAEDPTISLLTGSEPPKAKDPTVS
How it was run: as §1

SPIC = target: T2, SPIC (Homo sapiens, UniProt Q8N5J4 1-248); conditions: protein: recombinant; tags: N-terminal GST; dsDNA, one strand shown
T2 sequence: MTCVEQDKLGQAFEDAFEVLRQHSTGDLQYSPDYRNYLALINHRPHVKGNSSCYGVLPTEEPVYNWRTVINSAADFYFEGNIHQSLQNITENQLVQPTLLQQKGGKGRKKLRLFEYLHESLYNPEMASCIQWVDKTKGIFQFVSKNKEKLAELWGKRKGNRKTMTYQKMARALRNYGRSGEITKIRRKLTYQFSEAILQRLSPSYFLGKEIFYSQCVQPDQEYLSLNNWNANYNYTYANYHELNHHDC
How it was run: as §1

ELF4 = ELF4 (Homo sapiens, UniProt Q99607 1-663); conditions: protein: recombinant; tags: N-terminal GST; dsDNA, one strand shown
Chain of ELF4 (Q99607 whole entry): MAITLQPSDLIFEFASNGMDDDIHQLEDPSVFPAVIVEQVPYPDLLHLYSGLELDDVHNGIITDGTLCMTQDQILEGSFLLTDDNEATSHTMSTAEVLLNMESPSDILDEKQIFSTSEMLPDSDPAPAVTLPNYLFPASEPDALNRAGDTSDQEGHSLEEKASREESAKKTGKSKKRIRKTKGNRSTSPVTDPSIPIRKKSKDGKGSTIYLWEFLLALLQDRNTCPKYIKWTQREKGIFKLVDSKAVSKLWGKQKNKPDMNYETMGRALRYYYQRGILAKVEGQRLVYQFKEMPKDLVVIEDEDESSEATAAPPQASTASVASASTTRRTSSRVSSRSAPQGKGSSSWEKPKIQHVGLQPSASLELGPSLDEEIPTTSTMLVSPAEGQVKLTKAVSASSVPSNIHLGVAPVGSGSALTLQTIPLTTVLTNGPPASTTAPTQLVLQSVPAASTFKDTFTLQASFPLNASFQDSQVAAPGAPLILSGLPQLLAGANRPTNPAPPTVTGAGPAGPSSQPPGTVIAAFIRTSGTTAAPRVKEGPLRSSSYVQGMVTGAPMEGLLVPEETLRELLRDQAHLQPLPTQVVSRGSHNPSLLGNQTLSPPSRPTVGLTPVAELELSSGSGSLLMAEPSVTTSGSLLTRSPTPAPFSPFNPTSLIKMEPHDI
How it was run: as §1

ELK4 = target: T3, ELK4 (Homo sapiens, UniProt P28324-2 1-405); conditions: protein: recombinant; tags: N-terminal GST; dsDNA, one strand shown
T3 sequence: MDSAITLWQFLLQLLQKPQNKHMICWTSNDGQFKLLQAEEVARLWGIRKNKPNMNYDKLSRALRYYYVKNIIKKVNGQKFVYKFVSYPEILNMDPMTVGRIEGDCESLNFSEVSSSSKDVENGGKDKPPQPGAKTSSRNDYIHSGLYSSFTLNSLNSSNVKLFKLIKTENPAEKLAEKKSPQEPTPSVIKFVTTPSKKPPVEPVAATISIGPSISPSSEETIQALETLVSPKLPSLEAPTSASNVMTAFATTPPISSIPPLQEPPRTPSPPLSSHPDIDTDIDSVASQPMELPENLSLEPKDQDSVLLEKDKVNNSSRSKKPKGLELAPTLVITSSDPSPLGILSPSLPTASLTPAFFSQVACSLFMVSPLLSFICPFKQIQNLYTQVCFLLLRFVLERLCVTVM
How it was run: as §1

ETV2 = target: T4, ETV2 (Homo sapiens, UniProt O00321 1-342); conditions: protein: recombinant; tags: N-terminal GST; dsDNA, one strand shown
T4 sequence: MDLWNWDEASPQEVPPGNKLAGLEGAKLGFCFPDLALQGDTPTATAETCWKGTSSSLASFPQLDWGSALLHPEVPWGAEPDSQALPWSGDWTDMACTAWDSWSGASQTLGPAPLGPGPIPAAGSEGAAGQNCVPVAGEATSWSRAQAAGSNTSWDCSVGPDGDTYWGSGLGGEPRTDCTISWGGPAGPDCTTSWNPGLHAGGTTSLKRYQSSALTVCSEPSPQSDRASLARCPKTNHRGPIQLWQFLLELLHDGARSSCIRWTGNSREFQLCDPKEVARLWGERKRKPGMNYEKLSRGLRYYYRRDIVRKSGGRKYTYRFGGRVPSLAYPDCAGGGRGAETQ
How it was run: as §1

ELF3 = target: T5, ELF3 (Homo sapiens, UniProt P78545 1-371); conditions: protein: recombinant; tags: N-terminal GST; dsDNA, one strand shown
T5 sequence: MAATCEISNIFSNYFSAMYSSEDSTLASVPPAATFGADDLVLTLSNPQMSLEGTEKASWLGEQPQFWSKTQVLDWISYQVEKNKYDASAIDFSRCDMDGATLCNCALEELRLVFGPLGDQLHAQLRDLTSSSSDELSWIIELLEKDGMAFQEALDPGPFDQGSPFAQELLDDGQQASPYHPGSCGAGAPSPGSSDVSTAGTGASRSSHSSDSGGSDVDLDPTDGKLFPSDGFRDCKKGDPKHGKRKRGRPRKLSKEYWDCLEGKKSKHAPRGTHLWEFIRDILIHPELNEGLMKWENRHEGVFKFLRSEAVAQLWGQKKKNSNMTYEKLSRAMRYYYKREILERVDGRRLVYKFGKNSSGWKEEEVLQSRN
How it was run: as §1

CRX = CRX (Homo sapiens, UniProt O43186 1-299); conditions: protein: recombinant; tags: N-terminal GST; dsDNA, one strand shown
Chain of CRX (O43186 whole entry): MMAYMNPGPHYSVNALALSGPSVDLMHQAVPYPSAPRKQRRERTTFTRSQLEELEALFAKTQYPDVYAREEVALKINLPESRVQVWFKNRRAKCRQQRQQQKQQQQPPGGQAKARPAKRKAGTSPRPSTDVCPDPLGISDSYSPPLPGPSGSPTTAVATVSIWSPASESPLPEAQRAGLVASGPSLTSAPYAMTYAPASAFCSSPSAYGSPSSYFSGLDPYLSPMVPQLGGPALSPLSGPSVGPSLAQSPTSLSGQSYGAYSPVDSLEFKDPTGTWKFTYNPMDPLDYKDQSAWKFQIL
How it was run: as §1

ETV1 = ETV1 (Homo sapiens, UniProt P50549 1-477); conditions: protein: recombinant; tags: N-terminal GST; dsDNA, one strand shown
Chain of ETV1 (P50549 whole entry): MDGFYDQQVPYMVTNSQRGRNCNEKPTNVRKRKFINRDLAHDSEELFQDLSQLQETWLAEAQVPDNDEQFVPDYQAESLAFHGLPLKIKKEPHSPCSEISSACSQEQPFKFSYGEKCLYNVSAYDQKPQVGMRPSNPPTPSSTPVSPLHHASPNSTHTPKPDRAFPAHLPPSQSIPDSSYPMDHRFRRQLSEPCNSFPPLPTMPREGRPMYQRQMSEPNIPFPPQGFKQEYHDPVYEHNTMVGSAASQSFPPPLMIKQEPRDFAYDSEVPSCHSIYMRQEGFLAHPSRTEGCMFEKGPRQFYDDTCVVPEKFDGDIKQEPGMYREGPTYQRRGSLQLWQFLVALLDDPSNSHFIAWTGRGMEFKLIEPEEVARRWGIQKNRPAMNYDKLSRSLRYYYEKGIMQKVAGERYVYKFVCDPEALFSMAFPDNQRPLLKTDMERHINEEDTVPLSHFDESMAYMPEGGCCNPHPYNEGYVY
How it was run: as §1

ERF = target: T6, ERF (Homo sapiens, UniProt P50548 1-548); conditions: protein: recombinant; tags: N-terminal GST; dsDNA, one strand shown
T6 sequence: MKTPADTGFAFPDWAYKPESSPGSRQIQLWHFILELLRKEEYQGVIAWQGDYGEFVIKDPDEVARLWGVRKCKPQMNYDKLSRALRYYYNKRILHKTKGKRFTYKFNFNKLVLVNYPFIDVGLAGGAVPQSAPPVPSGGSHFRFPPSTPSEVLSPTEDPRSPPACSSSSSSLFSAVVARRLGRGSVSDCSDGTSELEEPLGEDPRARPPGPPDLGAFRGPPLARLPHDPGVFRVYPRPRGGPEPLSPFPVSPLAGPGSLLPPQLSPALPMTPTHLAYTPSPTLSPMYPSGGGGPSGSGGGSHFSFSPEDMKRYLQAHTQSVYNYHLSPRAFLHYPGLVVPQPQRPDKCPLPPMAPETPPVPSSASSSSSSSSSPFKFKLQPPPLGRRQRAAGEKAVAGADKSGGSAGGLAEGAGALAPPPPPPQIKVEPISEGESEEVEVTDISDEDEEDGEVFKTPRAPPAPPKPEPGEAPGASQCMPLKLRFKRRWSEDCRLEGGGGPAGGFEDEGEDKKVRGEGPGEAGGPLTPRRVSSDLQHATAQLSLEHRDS
How it was run: as §1

ETV3L = target: T7, ETV3L (Homo sapiens, UniProt Q6ZN32 1-361); conditions: protein: recombinant; tags: N-terminal GST; dsDNA, one strand shown
T7 sequence: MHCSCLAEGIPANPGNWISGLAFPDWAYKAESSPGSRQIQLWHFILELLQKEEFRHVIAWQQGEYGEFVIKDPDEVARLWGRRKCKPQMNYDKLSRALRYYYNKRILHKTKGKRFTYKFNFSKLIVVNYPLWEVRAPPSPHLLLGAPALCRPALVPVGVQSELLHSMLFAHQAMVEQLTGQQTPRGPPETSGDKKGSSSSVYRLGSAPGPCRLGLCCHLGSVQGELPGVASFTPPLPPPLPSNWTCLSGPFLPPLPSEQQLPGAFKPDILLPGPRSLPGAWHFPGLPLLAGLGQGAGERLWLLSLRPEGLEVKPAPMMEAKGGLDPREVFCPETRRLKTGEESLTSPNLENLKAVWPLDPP
How it was run: as §1

ETS2 = target: T8, ETS2 (Homo sapiens, UniProt P15036 1-469); conditions: protein: recombinant; tags: N-terminal GST; dsDNA, one strand shown
T8 sequence: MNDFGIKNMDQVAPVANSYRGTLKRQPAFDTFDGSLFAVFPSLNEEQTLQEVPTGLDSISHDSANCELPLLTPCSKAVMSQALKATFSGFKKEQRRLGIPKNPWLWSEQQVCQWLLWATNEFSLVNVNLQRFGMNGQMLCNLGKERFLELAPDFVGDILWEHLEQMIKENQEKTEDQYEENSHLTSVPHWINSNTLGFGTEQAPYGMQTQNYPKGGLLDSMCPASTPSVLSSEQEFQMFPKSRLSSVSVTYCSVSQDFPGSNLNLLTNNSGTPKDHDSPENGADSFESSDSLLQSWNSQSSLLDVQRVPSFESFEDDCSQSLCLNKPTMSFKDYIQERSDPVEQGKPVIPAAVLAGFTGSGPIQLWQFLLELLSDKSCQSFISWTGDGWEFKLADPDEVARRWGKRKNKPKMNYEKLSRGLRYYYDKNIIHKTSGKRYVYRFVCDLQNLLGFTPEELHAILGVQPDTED
How it was run: as §1

SPDEF = target: T9, SPDEF (Homo sapiens, UniProt O95238 1-335); conditions: protein: recombinant; tags: N-terminal GST; dsDNA, one strand shown
T9 sequence: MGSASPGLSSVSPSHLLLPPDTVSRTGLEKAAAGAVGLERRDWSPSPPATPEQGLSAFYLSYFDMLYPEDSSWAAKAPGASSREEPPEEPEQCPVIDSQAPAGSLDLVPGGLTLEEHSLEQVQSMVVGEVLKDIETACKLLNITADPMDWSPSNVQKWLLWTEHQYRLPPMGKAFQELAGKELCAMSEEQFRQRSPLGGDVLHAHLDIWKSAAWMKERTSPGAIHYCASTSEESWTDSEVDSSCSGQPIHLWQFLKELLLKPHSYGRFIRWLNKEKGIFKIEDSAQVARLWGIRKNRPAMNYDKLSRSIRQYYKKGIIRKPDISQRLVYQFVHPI
How it was run: as §1

ETV7 = target: T10, ETV7 (Homo sapiens, UniProt Q9Y603 1-341); conditions: protein: recombinant; tags: N-terminal GST; dsDNA, one strand shown
T10 sequence: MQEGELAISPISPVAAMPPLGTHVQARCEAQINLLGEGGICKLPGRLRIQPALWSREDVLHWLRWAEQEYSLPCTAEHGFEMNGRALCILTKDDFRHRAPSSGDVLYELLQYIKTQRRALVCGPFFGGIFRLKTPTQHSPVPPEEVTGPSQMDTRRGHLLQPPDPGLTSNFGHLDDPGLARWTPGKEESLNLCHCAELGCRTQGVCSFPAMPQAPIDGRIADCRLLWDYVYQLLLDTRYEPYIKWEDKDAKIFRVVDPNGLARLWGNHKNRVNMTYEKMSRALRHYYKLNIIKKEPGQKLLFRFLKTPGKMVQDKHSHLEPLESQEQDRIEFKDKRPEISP
How it was run: as §1

ELF5 = target: T11, ELF5 (Homo sapiens, UniProt Q9UKW6-2 1-255); conditions: protein: recombinant; tags: N-terminal GST; dsDNA, one strand shown
T11 sequence: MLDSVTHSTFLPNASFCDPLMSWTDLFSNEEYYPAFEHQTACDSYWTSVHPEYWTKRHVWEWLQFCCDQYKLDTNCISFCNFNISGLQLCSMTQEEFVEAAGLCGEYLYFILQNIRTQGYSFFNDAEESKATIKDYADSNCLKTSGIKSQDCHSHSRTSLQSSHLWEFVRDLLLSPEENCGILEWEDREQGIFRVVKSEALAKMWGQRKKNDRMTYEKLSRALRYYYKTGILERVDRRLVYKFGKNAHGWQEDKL
How it was run: as §1

ETV3 = target: T12, ETV3 (Homo sapiens, UniProt P41162-2 1-143); conditions: protein: recombinant; tags: N-terminal GST; dsDNA, one strand shown
T12 sequence: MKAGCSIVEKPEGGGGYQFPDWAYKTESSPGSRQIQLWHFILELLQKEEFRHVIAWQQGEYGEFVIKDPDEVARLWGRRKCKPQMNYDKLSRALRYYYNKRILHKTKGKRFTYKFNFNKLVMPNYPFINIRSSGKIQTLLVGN
How it was run: as §1

ETV6 = ETV6 (Homo sapiens, UniProt P41212 1-452); conditions: protein: recombinant; tags: N-terminal GST; dsDNA, one strand shown
Chain of ETV6 (P41212 whole entry): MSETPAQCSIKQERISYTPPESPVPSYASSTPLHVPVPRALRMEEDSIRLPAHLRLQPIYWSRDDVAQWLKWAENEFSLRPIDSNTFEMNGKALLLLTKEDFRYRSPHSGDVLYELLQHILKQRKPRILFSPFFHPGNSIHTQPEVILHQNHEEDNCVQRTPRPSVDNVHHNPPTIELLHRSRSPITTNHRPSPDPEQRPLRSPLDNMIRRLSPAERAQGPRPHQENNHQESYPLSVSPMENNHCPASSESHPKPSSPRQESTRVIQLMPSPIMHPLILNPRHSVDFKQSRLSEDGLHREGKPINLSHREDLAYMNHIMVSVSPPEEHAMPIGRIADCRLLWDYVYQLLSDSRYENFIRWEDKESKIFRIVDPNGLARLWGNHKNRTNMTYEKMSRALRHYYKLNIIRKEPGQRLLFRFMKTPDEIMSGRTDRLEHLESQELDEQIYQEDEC
How it was run: as §1

## AACCTT
FEV
  binding signal: 1.24 fold enrichment (6-mer frequency, TF over GST control)
ETV5
  binding signal: 1.3 fold enrichment (6-mer frequency, TF over GST control)
HSF1
  binding signal: 1.66 fold enrichment (6-mer frequency, TF over GST control)
SPIC
  binding signal: 1.17 fold enrichment (6-mer frequency, TF over GST control)
ELF4
  binding signal: 1.27 fold enrichment (6-mer frequency, TF over GST control)
ELK4
  binding signal: 1.36 fold enrichment (6-mer frequency, TF over GST control)
ETV2
  binding signal: 1.13 fold enrichment (6-mer frequency, TF over GST control)
ELF3
  binding signal: 1.23 fold enrichment (6-mer frequency, TF over GST control)
CRX
  binding signal: 1.39 fold enrichment (6-mer frequency, TF over GST control)
ETV1
  binding signal: 1.29 fold enrichment (6-mer frequency, TF over GST control)
ERF
  binding signal: 1.39 fold enrichment (6-mer frequency, TF over GST control)
ETV3L
  binding signal: 1.27 fold enrichment (6-mer frequency, TF over GST control)
ETS2
  binding signal: 1.38 fold enrichment (6-mer frequency, TF over GST control)
SPDEF
  binding signal: 1.29 fold enrichment (6-mer frequency, TF over GST control)
ETV7
  binding signal: 1.29 fold enrichment (6-mer frequency, TF over GST control)
ELF5
  binding signal: 1.33 fold enrichment (6-mer frequency, TF over GST control)
ETV3
  binding signal: 1.28 fold enrichment (6-mer frequency, TF over GST control)
ETV6
  binding signal: 1.27 fold enrichment (6-mer frequency, TF over GST control)
